The panel holds about 79,000 compounds, 15% with a hit somewhere; the sample as a whole holds those more often. The source made the active and inactive calls. No stated cut-off is given here; in the data, active means growth inhibition above about 70%; inactive means the rest.

From PubChem BioAssay (NCI) come the findings set out here.

The nature of the first assay: NCI Yeast Anticancer Drug Screen. Data for the mec2-1 strain (AID 157). As to conditions: S. cerevisiae mec2-1 strain, at 50.0 µM, hits give high values. A digest of the protocol: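 Each compound was tested on mec2-1 yeast, a strain altered in DNA damage repair or cell cycle control. Growth inhibition is reported relative to vehicle.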
For `CN(C)S(=O)(=O)C(CO)c1ccccc1` (stereo not given), the growth inhibition is 12.9% (inactive). Same read-out and setting: to `Cc1occ(Br)c(=O)c1O` belongs 12.3% (inactive); to `O=C1C=C2CCC(c3ccc(O)cc3)CC2CC1` (stereo not given), 7.6% (inactive). On the same count and under the same terms, under `CC(C)C1c2ccccc2C(=O)C1C(N)=O` (stereo not given) stands -11.4% (inactive).

In the case of `Nc1nc2c(C(=O)NCc3cccs3)nnn2c2cccc(Cl)c12`, the growth inhibition is -1.45% (inactive).

Take `CC(Br)C(=O)c1ccc2ncccc2c1` (stereo not given): the growth inhibition is -24.8% (inactive). As for `OCC1CCCCCCC1`, the growth inhibition is -19.7% (inactive). On to `COc1cccc(C(=O)NNC(=O)c2ccc3ccccc3c2)c1`, for which the growth inhibition is 4.55% (inactive).

Turning to `C1CC2(CC3(C1)SCCS3)SCCS2`, the growth inhibition was 7.2% (inactive). The same measure, in the same setting: to `Cc1cc(C)nc(Nc2nc3ccc([N+](=O)[O-])cc3[nH]2)n1` belongs -5.3% (inactive); to `CC(=O)Oc1ccc(C(C)(C)C)cc1C`, -10.1% (inactive); to `CC(C)N(CCC#N)C(=S)Nc1cccc(C(F)(F)F)c1`, 13.2% (inactive).

Take `O=C1OC(=Nc2ccccc2Cl)c2ccccc21`: the growth inhibition was -21.5% (inactive). With `C/C=C/C(=O)OC/C=C(\C)CCC=C(C)C`, the growth inhibition was -44.9% (inactive). Same read-out and setting: under `O=[N+]([O-])c1ccc(S(=O)(=O)N/N=C\c2cc([N+](=O)[O-])ccc2O)cc1` stands -1.4% (inactive). On the same count and under the same terms, to `COc1ccc(/C=C/C(=O)C(C)(C)C)cc1OC` belongs 3.9% (inactive).

`CSc1nc2c(c(=O)[nH]1)CC(=O)N2`: the growth inhibition is -5.75% (inactive). Still for that read-out and setting: to `Cc1cc(C)cc(Cc2ccc3ccccc3c2)c1` belongs -3.65% (inactive); to `O=C(O)CCC(=O)NC(c1ccccc1)(c1ccccc1)c1ccccc1`, -9.45% (inactive); to `CN(/N=C/c1ccccn1)C1=NCCN1`, -29.4% (inactive). On to `COc1ccc(C2Oc3cc(OC)c(OC)cc3C2CCl)cc1OC` (stereo not given), for which the growth inhibition was 1.85% (inactive). The same measure, in the same setting: to `Cc1cccc(C)c1Nc1nc(C)c(C(=O)CC(=O)C(=O)Nc2c(C(C)C)cccc2C(C)C)s1` belongs -6.35% (inactive); to `O=C1c2cccc3cccc(c23)C(=O)N1CCCN(CCO)CCO`, 4.25% (inactive).

The next assay in a line: NCI Yeast Anticancer Drug Screen. Data for the sgs1 mgt1 strain (AID 161).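 Further: 0% = growth of cultures given vehicle only.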 As to conditions: S. cerevisiae sgs1 mgt1 strain, at 50.0 µM, hits give high values. In a few lines: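 Mutant yeast exposed to compound; growth scored against vehicle-only wells.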
Turning to `CCC(c1ccc(N(CC)CC)cc1[N+](=O)[O-])c1ccc(N(CC)CC)cc1[N+](=O)[O-]`, the growth inhibition is 44.5% (inactive). Take `O=C1CC2(CCc3ccccc32)C(=O)N1CN1CCN(CCO)CC1` (stereo not given): the growth inhibition was 3.9% (inactive). Same read-out and setting: to `CC(C)CC(C)C` belongs 20.7% (inactive); to `Nc1nc(Cl)cc(Nc2ccc3c(c2)CCC3)n1`, 26.5% (inactive); to `CC1N=C(SCC(=O)c2ccc(Cl)cc2)N2C(C)N=C(SCC(=O)c3ccc(Cl)cc3)N12` (stereo not given), -20.6% (inactive). The same measure, in the same setting: to `COc1ccc(/C=N\O[Si](C)(C)C(C)(C)C)cc1O[Si](C)(C)C(C)(C)C` belongs 21.9% (inactive). Same read-out and setting: under `CCOC(=O)/C(=C\c1c(C)[nH]c2ccccc12)P(=O)(OCC)OCC` stands -22.9% (inactive); under `COC1(C2COc3cc(OCc4ccccc4)ccc3C2=O)C=C2OCOC2=CC1=O` (stereo not given), -6.6% (inactive).

With `CCNC1(C(=O)O)CCCCC1`, the growth inhibition was -1.5% (inactive). On the same count and under the same terms, to `COC(=O)C(C)CC(C)C(=O)OC` (stereo not given) belongs 17.6% (inactive). Still for that read-out and setting: under `CN(C)C=Nc1c(Br)cc(Br)c2nonc12` stands -32.5% (inactive); under `c1ccc(C2=C(c3ccccc3)c3ccccc3C2)cc1`, 8.55% (inactive); under `C/C(=C\c1ccccc1)C(=O)c1c(C)cc(C)cc1C`, 11.1% (inactive). Still for that read-out and setting: to `COc1ccc(Cl)cc1NC(=O)Oc1ccccc1C(N)=O` belongs 24.6% (inactive).

As for `C=CCN=C1NC(=O)C(CC(=O)Nc2cccc(Cl)c2)S1` (stereo not given), the growth inhibition is -34.2% (inactive).

As to `Cc1ccc2cccc(CCOC(=O)c3ccc([N+](=O)[O-])cc3)c2c1`, the growth inhibition was -15.3% (inactive). Same read-out and setting: to `CCC(=O)Nc1cccc2ccccc12` belongs -10.9% (inactive); to `CN(C)S(=O)(=O)C(CO)c1ccccc1` (stereo not given), 6.8% (inactive); to `Cc1occ(Br)c(=O)c1O`, 17.5% (inactive).

In the case of `O=C1C=C2CCC(c3ccc(O)cc3)CC2CC1` (stereo not given), the growth inhibition is -1.6% (inactive).

On to `CC(C)C1c2ccccc2C(=O)C1C(N)=O` (stereo not given), for which the growth inhibition was -12.8% (inactive).

`Nc1nc2c(C(=O)NCc3cccs3)nnn2c2cccc(Cl)c12`: the growth inhibition is -5.35% (inactive).

As for `CC(Br)C(=O)c1ccc2ncccc2c1` (stereo not given), the growth inhibition is -7.6% (inactive). Turning to `OCC1CCCCCCC1`, the growth inhibition was -3.15% (inactive).

As for `COc1cccc(C(=O)NNC(=O)c2ccc3ccccc3c2)c1`, the growth inhibition is -2.45% (inactive). The same measure, in the same setting: under `C1CC2(CC3(C1)SCCS3)SCCS2` stands -0.85% (inactive); under `Cc1cc(C)nc(Nc2nc3ccc([N+](=O)[O-])cc3[nH]2)n1`, 5.5% (inactive).
